PubChem BioAssay AID488890 (Southern Research Specialized Biocontainment Screening …, 2010)
Among all 320,000 compounds or so, about 1,300 (0.41%) were called active. Not shown: some 3% with an inconclusive outcome. How the calls were made is not given here. A selection follows. Entries with a potency or affinity are not part of this list.

Assay: growth inhibition of non-replicating M. tuberculosis (AID 488890);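 further: plate controls were DMSO cells for no effect and high antibiotic wells for full effect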
Conditions: Mycobacterium tuberculosis non-replicating, at 25 µM, stronger effect = higher value

Structure (SMILES) | inhibition
CC(O)C(=O)N/N=C/c1ccccc1C(=O)O (stereo not drawn) | -1.19%
COc1ccc2[nH]c3c(Cl)ncnc3c2c1 | 66.1%
COc1ccc2c(c1)[nH]c1c(C)nccc12 | 0.33%
COc1ccc(NC(=O)C2CCCN(C(=O)c3ccc(Cl)cc3)C2)cc1Cl (stereo not drawn) | 5.35%
CCOc1ccc(CNC(=O)Cn2ccc3cc(S(=O)(=O)N4CCCC4)ccc32)cc1 | 9.09%
CC(NC(=O)Cc1ccsc1)c1ccc(F)cc1 (stereo not drawn) | 3.93%
COc1ccc(Br)c(C(=O)N2CCN(S(=O)(=O)/C=C/c3ccccc3)CC2)c1 | 17.6%
CCc1ccc(N2CC(C(=O)Nc3ccc(S(=O)(=O)NCC4CCCO4)cc3)CC2=O)cc1 (stereo not drawn) | -5.44%
NC(=O)N/N=C/c1cn(-c2ccccc2)nc1-c1cccs1 | 8.14%
S=c1[nH]nc(-c2cccs2)n1/N=C/c1cn(-c2ccccc2)nc1-c1cccs1 | -1.62%
Cc1nc2ccccc2c(=O)n1/N=C/c1cn(-c2ccccc2)nc1-c1cccs1 | 3.43%
CC1(C)CC(=O)C(=Cc2cn(-c3ccccc3)nc2-c2ccccc2)C(=O)C1 | 44.3%
O=C(N/N=C/c1cn(-c2ccccc2)nc1-c1cccs1)c1ccccc1F | 3.19%
O=Cc1cn(-c2ccccc2)nc1-c1ccccc1 | -1.35%
Cc1ccc(/C=C2\SC(=S)N(CCC(=O)Nc3cccnc3)C2=O)cc1 | 2.99%
Cc1ccc(CN2CC(C(=O)N3CCN(c4ccccc4O)CC3)CC2=O)cc1 (stereo not drawn) | 5.09%
COc1ccc2cc3cc(C(=O)N4CCN(c5ccccn5)CC4)oc3nc2c1 | 15.3%
CCOc1cc(/C=C/C(=O)N(CC)CC(=O)NCc2cccs2)cc(Cl)c1OC | 11.9%
COc1ccccc1Cn1nnc2c(=O)[nH]c(C3CCN(C(=O)c4ccccc4Cl)CC3)nc21 | 33.2%
CC(=O)Nc1ccc(-c2csc(NC(=O)CCNC(=O)c3ccco3)n2)cc1 | 1.09%
O=C(COC(=O)CCS(=O)(=O)c1ccc(Cl)cc1)NCCc1ccc(Cl)cc1Cl | 21.4%
COC(=O)c1ccc(Cn2cc(C(F)(F)F)ccc2=O)cc1 | 69.9%
COC(=O)c1cc(Br)c(=O)n(Cc2ccc(C(=O)O)cc2)c1 | -0.84%
C[C@H](CO)N1C[C@H](C)[C@@H](CN(C)C(=O)NC2CCCCC2)Oc2c(NC(=O)Cc3ccccc3)cccc2C1=O | 17.9%
CN(CC(=O)Nc1ccc(F)c(F)c1)S(=O)(=O)c1cccs1 | 2.99%

Structure (SMILES) | inhibition
CCN(C[C@H]1N[C@@](C)(C(=O)OC)[C@H]2C(=O)N(C)C(=O)[C@@H]12)S(=O)(=O)c1ccc(OC)cc1 | 9.25%
COC(=O)COc1ccccc1/C=C1/NC(=O)NC1=O | 5%
CCC(CC)NC(=O)COc1ccc(OC)cc1C=O | -3.52%
COC(=O)COc1cc(Cl)c(C=O)cc1OC | 65.7%
COC(=O)COc1ccccc1C(N)=O | 2.19%
COc1cccc(OC)c1C(=O)Nc1ccccc1C(=O)N1CCCCCC1 | 1.4%
NC(=O)CCN(C(=O)c1cccc(S(=O)(=O)N2CCc3ccccc32)c1)c1ccccc1 | 24.7%
O=C(COc1ccccc1)Nc1ccncc1 | 49.4%
COc1cccc(OCC(=O)NNC(=O)c2cccs2)c1 | 88.2%
C/C(=N\NC(=O)COc1ccc2ccccc2c1)c1cccs1 | 1.6%
CCOc1ccc(S(=O)(=O)N(C)c2ccc(OCC(=O)Nc3nccs3)cc2)cc1 | 20.7%
CCOc1ccc(CC(=O)Nc2nccs2)cc1 | 3.37%
O=C(COc1ccc2ccc(=O)oc2c1)Nc1nccs1 | 9.82%
O=C(COc1ccccc1)Nc1nccs1 | 50.5%
COc1ccc(OCC(=O)Nc2ccncc2)cc1 | 67%
CCc1cccc(OCC(=O)Nc2c[nH]c(=O)[nH]c2=O)c1 | -17.2%
COc1ccc(N2CC(NS(=O)(=O)c3cccs3)CC2=O)cc1 (stereo not drawn) | -13.6%
CCOc1ccc(NC(=O)CSc2nnc(C(C)C)n2CC)cc1 | 11.7%
CCn1cc(/C=C(\NC(=O)c2ccccc2F)C(=O)NCCCn2ccnc2)c2ccccc21 | 14.8%
COc1ccc(NC(=O)CSc2nc(-c3ccco3)nc3cc(=O)[nH]n23)cc1Cl | 14.5%
CCCN(Cc1nnc(-c2ccccc2Cl)o1)C(=O)c1ccc(C)c(S(=O)(=O)N2CCOCC2)c1 | -1.62%
CC(=O)C[C@@H](O)CC(=O)[C@@H]1OC(=O)CCCCCCCc2ccccc21 | 4.28%
Cc1ccc(C(=O)Nc2scc(-c3ccccc3)c2C(=O)O)cc1 | 67.7%
CCOC(=O)c1c(C)[nH]c(C=O)c1Cc1cccc(Cl)c1 | 22.5%
NC(=O)c1ccccc1NC(=S)NC(=O)c1ccc(Br)o1 | 13.4%

Structure (SMILES) | inhibition
Cc1cc(OCC(=O)Nc2ccncc2)c(C)cc1Br | 68%
Cc1cc(OCC(=O)Nc2ccncc2)cc(C)c1Br | 62.5%
Cc1cc(C)cc(OCC(=O)Nc2ccncc2)c1 | 2.54%
O=C(CNc1ccc2ccccc2c1)N/N=C/c1ccccn1 | 56.7%
O=C(COc1ccc([N+](=O)[O-])cc1)N/N=C/c1ccccn1 | 64.7%
Cc1ccc(OCC(=O)Nc2ccncc2)cc1 | 76.7%
COC(=O)COc1ccc(/C=N/NC(=O)c2ccc(N(Cc3ccccc3)S(C)(=O)=O)cc2)cc1 | 64.2%
CCn1c(SCc2cccnc2)nnc1-c1c[nH]c2ccccc12 | -5.65%
CC(=O)N1CCCc2cc(S(=O)(=O)NCCC3=CCCCC3)ccc21 | 17.1%
CC(=O)NCC(=O)OCC(=O)c1ccc(Br)cc1 | 27.9%
CCOC(=O)c1ccc(CNCc2ccc(Br)cc2)cc1 | 43.5%
O=C(CN1CCCCC1)c1ccc(OC(F)F)cc1 | -4.47%
CCC(=O)c1ccc(OCC(O)CN2CCCCC2)cc1 (stereo not drawn) | 9.06%
O=C(CCCCN1CCCCC1)c1ccccc1 | -7.7%
CC(C)COc1ccc(C(=O)OCCN2CCCCC2)cc1 | 13.8%
O=C(CCN1CCCCC1)Nc1ccccc1 | -3.98%
CC(C)Oc1ccc(OCCCN2CCCCCC2)cc1 | 35.7%
COc1ccc(C(=O)OCCN2CCCCC2)cc1 | 4.85%
COc1ccc(C(=O)CN2CCCCC2)cc1 | -2.71%
COCCC1CCCCN1C(=O)c1cc(COc2ccc(C)nc2)on1 (stereo not drawn) | -7.63%
Cc1csc(=Nc2c(C)n(C)n(-c3ccccc3)c2=O)n1Cc1ccccc1 | -1.63%
NC(=O)c1ccsc1NC(=O)COC(=O)c1ccc(Cl)c(N)c1 | -0.17%
COc1ccc(C)cc1NC(=O)CCC(=O)Nc1nnc(C2CCCCC2)s1 | 0.87%
